This passage reports outcome and Potency results from PubChem BioAssay (Tox21).

A number with no mark means an inactive call. Records with an inconclusive call do not appear. The source made the active and inactive calls. Unless noted, the call rests on the fitted dose curve; in most records, active means well fitted curve in the direction sought with a large enough effect in the repeat runs; inconclusive means weak or mixed curves; inactive means no such curve, though single readings can be large; an effect the other way counts as inactive or inconclusive.

Experiment [1] addresses Progesterone receptor (Homo sapiens) (UniProt P06401). The experiment is described as follows: qHTS assay to identify small molecule agonists of the progesterone receptor (PR) signaling pathway (AID 1346784; calls by dose curve; further: nearly all actives have a fitted effect of over 30% in size). The method in brief:
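Using charcoal-stripped serum (2%) to limit endogenous steroids, PR-UAS-bla HEK 293T cells received compounds for 16 hr at 37C after 6 hr plating; beta-lactamase FRET fluorescence was recorded following 2 hr substrate loading at room temperature.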

The target is the same in experiment [2]. The experiment is described as follows: qHTS assay to identify small molecule antagonists of the progesterone receptor (PR) signaling pathway (AID 1346795; active means well fitted inhibition curve with a large enough effect in the signal ratio in the repeat runs, not every such curve was filed as active; the % refers to the signal ratio). The method in brief: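 Inhibition of R5020-induced (1 nM final) beta-lactamase reporter signal in PR-UAS-bla HEK293T cells was scored by FRET fluorescence after overnight (16 hr) compound treatment.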

A short description of experiment [3]: qHTS assay to identify small molecule antagonists of the progesterone receptor (PR) signaling pathway - cell viability counter screen (AID 1346798). Further: series mostly up to about 92 µM; nearly all actives have a fitted effect of over 50% in size. The method in brief: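 ATP content as viability readout: CellTiter-Glo luminescence, 30 min room temperature, in PR-UAS-bla HEK293T cells after 16 hr compound/R5020 treatment at 37C and 5% CO2.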
Experiment [4] can be described thus: qHTS assay to identify small molecule agonists of the progesterone receptor (PR) signaling pathway - cell viability counter screen (AID 1346799; calls by dose curve; further: nearly all actives have a fitted effect of over 45% in size). The method in brief: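 Cytotoxicity in PR-bla HEK293T cells: 16 h compound, 37C; CellTiter-Glo added post-FRET read; luminescence after 30 min RT.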
Experiment [5] in a line: qHTS assay to identify small molecule antagonists of the TGF-beta/Smad signaling pathway - cell viability counter screen (AID 1346824). Further: nearly all actives have a fitted effect of over 50% in size. The method in brief: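 SBE-bla HEK 293T cells, incubated overnight, then compound plus 0.25 ng/mL TGF-beta1 (stock added) for 5 hr at 37 C. Viability was read in the same wells by CellTiter-Glo luminescence after 30 min at room temperature.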

A short description of experiment [6]: qHTS assay to identify small molecule agonists of the TGF-beta/Smad signaling pathway - cell viability counter screen (AID 1346829). Further: top concentration of the series differs between compounds; nearly all actives have a fitted effect of over 45% in size. The method in brief: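 SBE-bla HEK 293T cells plated overnight, compound exposure 5 hr at 37 C. Viability read in the same wells by CellTiter-Glo luminescence after 30 min at room temperature, following the beta-lactamase read.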

Experiment [7] is described as follows: qHTS assay to identify small molecule agonists of the TGF-beta/Smad signaling pathway (AID 1346859; active means well fitted activation curve with a large enough effect in the signal ratio in the repeat runs, not every such curve was filed as active; the % refers to the signal ratio; further: series mostly up to about 77 µM). The method in brief: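 Stable Smad binding element-beta-lactamase HEK 293T cells; 5 hr compound exposure at 37 C under 5% CO2; 2 hr room-temperature substrate step; fluorescence excited at 405 nm, collected at 460 nm and 530 nm.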
Experiment [8] deals with Thyrotropin-releasing hormone receptor (Homo sapiens) (UniProt P34981). Briefly: qHTS assay to identify small molecule antagonists of the thyrotropin-releasing hormone receptor (TRHR) signaling pathway (AID 1346877; active means well fitted inhibition curve with a large enough effect in the repeat runs, not every such curve was filed as active; further: series mostly up to about 51 µM). The method in brief:
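TRHR-expressing HEK293 cells loaded with calcium dye for 2 h at 37 C; compounds pre-incubated 5 min at room temperature before TRH challenge at 1 nM final. Intracellular calcium fluorescence read kinetically for 3 min; 15 concentrations in triplicate.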

The target is the same in experiment [9]. The experiment is described as follows: qHTS assay to identify small molecule agonists of the thyrotropin-releasing hormone receptor (TRHR) signaling pathway (AID 1346891; calls by dose curve; further: series mostly up to about 58 µM). The method in brief:
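In 1536-format, 1500 TRHR-Hek293 cells per well grew 18 h, took up calcium dye for 2 h at 37 °C, received compound, and were read kinetically; 15-point titrations, triplicates.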

Experiment [10] is described as follows: Human pregnane X receptor (PXR) small molecule agonists, qHTS cell viability counter screen (AID 1346977). Further: nearly all actives have a fitted effect of over 50% in size. The method in brief: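 Readout is CellTiter-Fluor fluorescence from PXR-Luc HepG2 cells. Plated cells rested 5hr, then were treated with compounds for 24hr at 37C and 5% CO2, with reagent present during the last hour.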
Experiment [11] in a line: Caspase-3/7 induction in HepG2 cells by small molecules, qHTS assay (AID 1346978). Further: nearly all actives have a fitted effect of over 15% in size. The method in brief: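 Wild-type HepG2 cells, 2,000/well, settled 5 hr at 37 C and 5% CO2, then compound-treated for 17 hr; caspase-3/7 activity read by luminescent Caspase-Glo 3/7 after 30 min at room temperature.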
Experiment [12] can be described thus: Caspase-3/7 induction in CHO-K1 cells by small molecules, qHTS cell viability counter screen (AID 1346979). Further: nearly all actives have a fitted effect of over 35% in size. The method in brief: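 To flag cytotoxic compounds, treated CHO-K1 wild-type cells were given CellTiter-Fluor at 16hr and read fluorescently after 1hr at 37C; the caspase-3/7 luminescence was measured in these same wells.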
Experiment [13] in a line: Caspase-3/7 induction in CHO-K1 cells by small molecules, qHTS assay (AID 1346980). Further: nearly all actives have a fitted effect of over 15% in size. The method in brief:
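Wild-type CHO-K1 cells exposed to compounds for 17hr at 37 C, 5% CO2. Caspase-3/7 activity then measured by Caspase-Glo 3/7 luminescence after 30min at room temperature.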

Experiment [14] is described as follows: Caspase-3/7 induction in HepG2 cells by small molecules, qHTS cell viability counter screen (AID 1346981). Further: series mostly up to about 92 µM; nearly all actives have a fitted effect of over 30% in size. The method in brief:
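Wild-type HepG2 cells, 2,000/well, settled 5 hr at 37 C, 5% CO2 before compound addition. Viability read by CellTiter-Fluor fluorescence, reagent added after 16 hr compound exposure, then 1 hr at 37C, in the same wells as the caspase read.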

In experiment [15] the target is Nuclear receptor subfamily 1 group I member 2 (Homo sapiens) (UniProt O75469). The experiment is described as follows: Human pregnane X receptor (PXR) small molecule agonists, qHTS assay (AID 1346982). Further: nearly all actives have a fitted effect of over 35% in size. Further: potency means the concentration at half of the fitted maximal effect. The method in brief: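 PXR-Luc HepG2 reporter cells (CYP3A4-driven luciferase) in 5% charcoal-stripped FBS medium, plated 5 h before compound addition, then treated 24 h at 37C. Luciferase read by ONE-Glo luminescence after 30 min at room temperature.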
Nuclear receptor subfamily 1 group I member 2 (Homo sapiens), sequence (O75469 whole entry, looked up): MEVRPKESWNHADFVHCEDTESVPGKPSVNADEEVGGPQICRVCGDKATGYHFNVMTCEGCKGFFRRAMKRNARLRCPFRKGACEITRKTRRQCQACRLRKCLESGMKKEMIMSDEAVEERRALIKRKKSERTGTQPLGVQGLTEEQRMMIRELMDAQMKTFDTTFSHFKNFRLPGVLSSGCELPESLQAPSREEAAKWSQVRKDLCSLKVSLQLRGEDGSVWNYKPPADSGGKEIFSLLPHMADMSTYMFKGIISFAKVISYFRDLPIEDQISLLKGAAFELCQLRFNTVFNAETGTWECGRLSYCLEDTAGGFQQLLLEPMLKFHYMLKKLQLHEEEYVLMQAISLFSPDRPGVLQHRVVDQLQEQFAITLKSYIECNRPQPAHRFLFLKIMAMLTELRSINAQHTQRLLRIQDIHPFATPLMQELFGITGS

Experiment [16] addresses Cytochrome P450 2D6 (Homo sapiens) (UniProt P10635). The experiment is described as follows: Cytochrome P450 Family 2 Subfamily D Member 6 (CYP2D6) small molecule antagonists: luciferase reporter qHTS assay (AID 1671196). Further: series mostly up to about 120 µM; nearly all actives have a fitted effect of over 50% in size. The method in brief: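 Cell-free P450-Glo system: CYP2D6 with proluciferin substrate was pre-incubated with compound for 10 min, then reacted with NADPH regeneration for 1 h at room temperature. Luciferin product was detected after 20 min, and data were reported as relative luminescence units.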

Experiment [17] deals with Cytochrome P450 2C19 (Homo sapiens) (UniProt P33261). The experiment is described as follows: Cytochrome P450 Family 2 Subfamily C Member 19 (CYP2C19) small molecule antagonists: luciferase reporter qHTS assay (AID 1671197). Further: nearly all actives have a fitted effect of over 65% in size. Further: potency means the concentration at half of the fitted maximal effect. The method in brief:
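P450-Glo CYP2C19 system: enzyme-substrate mix with compound 10 min at room temperature, then NADPH regeneration solution, 1 h at 37C. Proluciferin-to-luciferin conversion detected by luminescence after 20 min with detection reagent; ketoconazole as positive control.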

Cytochrome P450 2C19 (Homo sapiens), sequence (P33261 whole entry, looked up): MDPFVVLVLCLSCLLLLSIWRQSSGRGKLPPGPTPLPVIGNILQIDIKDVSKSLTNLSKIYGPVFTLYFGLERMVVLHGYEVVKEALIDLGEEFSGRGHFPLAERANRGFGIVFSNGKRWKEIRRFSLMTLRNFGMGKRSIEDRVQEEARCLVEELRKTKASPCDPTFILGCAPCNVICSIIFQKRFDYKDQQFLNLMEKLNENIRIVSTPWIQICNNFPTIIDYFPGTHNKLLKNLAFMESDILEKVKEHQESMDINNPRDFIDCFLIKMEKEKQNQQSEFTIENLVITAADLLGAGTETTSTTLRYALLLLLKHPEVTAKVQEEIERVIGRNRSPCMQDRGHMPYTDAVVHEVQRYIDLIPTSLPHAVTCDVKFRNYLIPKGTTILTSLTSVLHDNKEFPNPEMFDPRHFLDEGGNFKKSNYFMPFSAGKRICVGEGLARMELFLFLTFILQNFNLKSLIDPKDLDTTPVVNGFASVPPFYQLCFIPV
Progesterone receptor (Homo sapiens), sequence (P06401 whole entry, looked up): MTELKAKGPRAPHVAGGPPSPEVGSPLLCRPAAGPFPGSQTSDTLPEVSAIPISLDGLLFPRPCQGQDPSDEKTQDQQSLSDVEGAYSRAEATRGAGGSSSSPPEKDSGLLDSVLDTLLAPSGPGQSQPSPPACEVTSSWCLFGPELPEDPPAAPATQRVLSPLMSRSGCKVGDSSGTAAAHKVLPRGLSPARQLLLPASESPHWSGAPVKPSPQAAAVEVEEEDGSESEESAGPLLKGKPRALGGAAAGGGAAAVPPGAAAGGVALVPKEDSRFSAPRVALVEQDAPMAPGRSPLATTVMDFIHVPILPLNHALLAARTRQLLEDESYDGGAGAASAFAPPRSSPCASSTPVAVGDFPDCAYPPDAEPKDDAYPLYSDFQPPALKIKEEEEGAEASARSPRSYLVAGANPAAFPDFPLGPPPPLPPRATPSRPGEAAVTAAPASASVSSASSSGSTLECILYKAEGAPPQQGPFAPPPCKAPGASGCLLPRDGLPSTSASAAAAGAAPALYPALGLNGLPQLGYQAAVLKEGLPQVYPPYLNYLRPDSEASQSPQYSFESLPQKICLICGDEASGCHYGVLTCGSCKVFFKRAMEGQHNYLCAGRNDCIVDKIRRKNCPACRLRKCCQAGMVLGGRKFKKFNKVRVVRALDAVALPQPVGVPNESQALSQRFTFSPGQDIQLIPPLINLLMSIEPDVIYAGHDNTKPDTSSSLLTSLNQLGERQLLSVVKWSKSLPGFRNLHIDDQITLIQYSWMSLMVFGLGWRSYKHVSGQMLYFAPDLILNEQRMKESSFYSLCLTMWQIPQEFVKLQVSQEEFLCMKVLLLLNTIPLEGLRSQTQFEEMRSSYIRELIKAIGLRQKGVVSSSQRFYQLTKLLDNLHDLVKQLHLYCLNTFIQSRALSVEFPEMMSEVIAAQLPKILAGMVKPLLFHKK
Thyrotropin-releasing hormone receptor (Homo sapiens), sequence (P34981 whole entry, looked up): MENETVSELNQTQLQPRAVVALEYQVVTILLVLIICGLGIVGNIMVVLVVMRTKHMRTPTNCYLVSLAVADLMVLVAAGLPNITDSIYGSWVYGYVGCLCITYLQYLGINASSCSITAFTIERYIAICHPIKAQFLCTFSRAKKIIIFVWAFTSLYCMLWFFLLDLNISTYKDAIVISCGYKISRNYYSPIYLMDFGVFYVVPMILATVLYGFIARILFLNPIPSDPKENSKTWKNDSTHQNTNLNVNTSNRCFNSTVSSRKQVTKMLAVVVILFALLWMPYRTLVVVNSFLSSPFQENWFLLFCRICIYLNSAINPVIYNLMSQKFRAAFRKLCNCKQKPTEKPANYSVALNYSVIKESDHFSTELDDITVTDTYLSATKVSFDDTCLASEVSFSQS
Cytochrome P450 2D6 (Homo sapiens), sequence (P10635 whole entry, looked up): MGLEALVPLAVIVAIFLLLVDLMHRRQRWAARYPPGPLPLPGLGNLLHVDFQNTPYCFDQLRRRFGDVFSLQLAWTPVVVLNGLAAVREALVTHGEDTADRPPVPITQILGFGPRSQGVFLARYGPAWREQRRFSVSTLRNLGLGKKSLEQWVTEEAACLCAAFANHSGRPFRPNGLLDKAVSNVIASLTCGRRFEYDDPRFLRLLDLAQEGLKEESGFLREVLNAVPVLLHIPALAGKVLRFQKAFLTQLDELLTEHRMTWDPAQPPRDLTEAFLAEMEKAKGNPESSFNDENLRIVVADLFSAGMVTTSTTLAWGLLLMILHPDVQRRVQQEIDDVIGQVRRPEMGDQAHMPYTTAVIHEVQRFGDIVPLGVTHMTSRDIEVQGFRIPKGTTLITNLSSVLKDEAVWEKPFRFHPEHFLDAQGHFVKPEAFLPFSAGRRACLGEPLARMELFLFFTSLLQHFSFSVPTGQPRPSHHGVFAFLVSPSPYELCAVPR

Take `O=S(=O)(O)CCCN1CCOCC1`: in experiment [1], the result was inactive. In addition, the Potency result in experiment [2], in [3], in experiment [4], in [5], in experiment [6] and in experiment [7] was “inactive” in each case. Besides, the Potency entry in experiment [8], in [9], in experiment [10], in experiment [11], in experiment [12] and in [13] was “inactive” in each case. In addition, the Potency result in experiment [14], in [15] and in [16] was “inactive” throughout.

As for `Clc1cccnc1`, in [1], the outcome was inactive. Moreover, the Potency entry in experiment [2], in experiment [3], in [4], in experiment [5], in experiment [6] and in [7] was “inactive” in each case. In addition, the Potency result in [8], in experiment [9], in experiment [10], in experiment [11], in experiment [12] and in experiment [14] was “inactive” throughout. The Potency result in experiment [15] and in experiment [16] was “inactive” in each case.

For `CCCC(=O)OCC(COC(=O)CCC)OC(=O)CCC`, the call in experiment [1] was inactive. Also, the Potency result in [2], in experiment [3], in experiment [4], in experiment [5], in experiment [6] and in [7] was “inactive” in each case. Further, the Potency result in experiment [8], in [9], in experiment [10], in [11], in experiment [12] and in experiment [13] was “inactive” in each case. Besides, the Potency entry in experiment [15] and in experiment [16] was “inactive” throughout. In experiment [17], the Potency was 20 µM (active).

As for `CC(=O)c1ccccc1N`, in experiment [1], the result was inactive. The Potency result in experiment [2], in experiment [3], in experiment [4], in [5], in [6] and in experiment [7] was “inactive” in each case. In addition, the Potency result in experiment [8], in experiment [9], in experiment [10], in experiment [11], in experiment [12] and in experiment [14] was “inactive” in each case. The Potency entry in [15] and in experiment [17] was “inactive” throughout.

With `CCOC(/C=C(\C)CCC=C(C)C)OCC`, the molecule was called inactive in experiment [1]. The Potency result in experiment [2], in experiment [3], in experiment [4], in [5], in experiment [6] and in experiment [7] was “inactive” each time. Besides, the Potency entry in experiment [8], in [9], in experiment [10], in [11], in [12] and in experiment [13] was “inactive” in each case. Moreover, the Potency entry in [14], in experiment [15] and in experiment [16] was “inactive” each time.

As to `CCOC(=O)COc1ccc(C)cc1`, in experiment [1], the outcome was inactive. Further, the Potency result in [2], in [3], in [4], in [5], in experiment [6] and in experiment [7] was “inactive” in each case. In addition, the Potency entry in experiment [8], in [9], in [10], in experiment [11], in [12] and in experiment [13] was “inactive” in each case. Moreover, the Potency entry in [15] and in [17] was “inactive” throughout.

For the molecule `c1cc2c3c(c1)ccc1cccc(c13)C2`, the call in experiment [1] was inactive. The Potency entry in experiment [2], in experiment [3], in [4], in [5], in [6] and in [7] was “inactive” in each case. Moreover, the Potency entry in [8], in [9], in [10], in experiment [11], in [12] and in experiment [13] was “inactive” throughout. The Potency in experiment [17] was 40.8 µM (active).

For `CC(C)c1ccccc1N`, the molecule was called inactive in experiment [1]. Moreover, the Potency result in experiment [2], in experiment [3], in experiment [4], in experiment [5], in experiment [6] and in experiment [7] was “inactive” throughout. The Potency result in [8], in [9], in experiment [10], in experiment [11], in experiment [12] and in experiment [16] was “inactive” in each case. The Potency in experiment [15] is 61.1 µM (active); in [17] it was 39.9 µM (active).

Regarding `CC1(C)COCN1`, the call in experiment [1] was inactive. Further, the Potency result in experiment [2], in [3], in experiment [4], in experiment [5], in [6] and in experiment [7] was “inactive” in each case. In addition, the Potency result in [8], in experiment [9], in experiment [10], in experiment [11], in [12] and in [13] was “inactive” throughout. The Potency result in experiment [14] and in experiment [15] was “inactive” throughout.
